Assay outcomes as filed in PubChem.
Tg IFNy HTS: T. gondii growth inhibition under IFN-gamma; Toxoplasma gondii growth in IFN-gamma-treated host cells; active compounds read low; activity change, negative = inhibition, % (test concentration not listed); actives 3.8% (n = 69,000); AID 1259416; in the data active = activity change below about -70%, passing the limit was not always enough;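 also: host cells are HeLa cells infected with Toxoplasma gondii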
* marks the source's active call; other numbers are inactive results; ! = a repeat was not active. The full list was thinned out, with hits kept by preference.

SMILES	Tg IFNy HTS
CC(=O)N1C2CCN(c3ncc(F)cn3)CC2C[C@H]1Cn1cncn1 (some centres undefined)	99
Cc1ccc2c(c1)NC1(CCN(S(=O)(=O)c3ccc(C)c(C)c3)CC1)c1cccn1-2	29
N#Cc1ccc(-c2ccc3c(c2)[C@@H]2[C@@H](CCN2C(=O)C2CCCCC2)[C@H](CO)N3)cc1	-63
Cc1cnc(CNC(=O)CCCCN2Cc3ccccc3C2=O)cn1	-36
CCc1ccc(CNC(=O)Cn2ncc3c(N4CCN(c5ccccn5)CC4)ncnc32)cc1	31
Cc1ccc2nc(CN(C)c3ncnc4c3CCN(C(=O)C3CC3)C4)[nH]c2c1	0
CC1(C)[C@H]2CC=C(CN3CCC4(CC3)C(=O)N(Cc3ccccn3)C(=O)N4CCc3ccccc3)[C@@H]1C2	6
Cc1nc2sccn2c(=O)c1CCN1CCC(=C(c2ccc(F)cc2)c2ccc(F)cc2)CC1	-77*!
Cc1ccc(OCCN(C)C)c(NC(=O)c2noc3c2CC(C(C)(C)C)CC3)c1 (centres undefined)	-74*
COc1cccc(-c2nc3c(s2)CN(S(=O)(=O)c2cccc(C)c2)CC3)c1	-105*
O=c1c2c3ccccc3[nH]c2c2cccc3c2n1CC3	-89*
CC(=O)OC1CCC2C3CCc4cc(O)ccc4C3CCC12C (centres undefined)	-28
CNC(=O)C1CCN(c2cc(C)nc(-c3ccccc3)n2)C1 (centres undefined)	0
CN(Cc1ccccc1C(F)(F)F)C(=O)CCNS(C)(=O)=O	1
CN(C)[C@@H]1CCN(CC2CCOCC2)[C@@H]1Cc1ccncc1	2
C[C@H](CO)N1C[C@H](C)[C@@H](CN(C)Cc2cccc3c2OCCCO3)OCc2cnnn2CCCC1=O	201
Cn1c(=O)c2c(-c3ccc(F)cc3)cc(-c3cccc(F)c3)nc2n(C)c1=O	-10
CC(C)Cc1ccc(CN2CCC(NS(C)(=O)=O)CC2)cc1	6
COc1nn(CC(=O)Nc2nc3c(s2)CCCCCC3)c(=O)c2ccccc12	-86*
C=CC(=O)Nc1cccc(Nc2nc(Nc3ccc(NC4CN(CCF)C4)cc3OC)ncc2C(F)(F)F)c1	12
COc1ccc(C)cc1NC(=O)c1cncc(NS(=O)(=O)c2ccc(OC)c(OC)c2)c1	28
O=C(Cn1c(=O)n(Cc2cccs2)c2ncccc21)NCc1cccs1	-4
CCCCN(C)C(=O)c1cc2cccnc2n(Cc2ccccc2F)c1=O	23
CC1CCN(S(=O)(=O)c2ccc3c(c2)CCC(=O)N3CC(=O)Nc2ccc(F)cc2F)CC1	4
Cc1ccc2[nH]c3c(c2c1)CN(C)CC3	12
SMILES	Tg IFNy HTS
CCCC(=O)N1CCN(S(=O)(=O)c2cnc(-c3cccnc3)nc2C(C)C)CC1	-28
Cc1ccc(C)c(NC(=O)c2nnn(Cc3nc(-c4ccc(OC(C)C)cc4)oc3C)c2C)c1	11
CCOc1ccc(-c2nc(CN(c3ccc(C)cc3)S(=O)(=O)c3cccs3)c(C)o2)cc1	6
COc1ccc(Cl)cc1S(=O)(=O)N1CCC2(CC1)Nc1cc(C)ccc1-n1cccc12	3
CCN1c2ccccc2C(=O)NC12CCN(C(=O)Nc1ccc3c(c1)OCO3)CC2	223
Cc1nn(Cc2nc(-c3ccc(NC(=O)c4cc(F)cc(F)c4)cc3)oc2C)c(C)c1C	15
Cc1onc(-c2ccccc2)c1CNC(=O)NC1CCN(C(=O)OCc2ccccc2)CC1	-82*
CCCc1ccc(OCC(=O)Nc2sc(C)c(C)c2C(=O)OC(C)C)cc1	-24
C[C@@H]1CN([C@@H](C)CO)C(=O)Cc2cc(NC(=O)C3CCCCC3)ccc2O[C@@H]1CN(C)Cc1ccc(Cl)c(Cl)c1	-87*
Cc1nc(CC(=O)N2CCC(c3ccccc3C(=O)O)C2)cs1 (centres undefined)	31
CN1CCCN(C(=O)c2cc3c(c4ccccc4n3CC3CC3)n2C(=O)N(C)C)CC1	89
Fc1ccc(NC(=S)Nc2ccccc2Cl)cc1	35
CCN1c2cc(C)ccc2-n2cccc2C12CCN(S(=O)(=O)c1c(C)cc(C)cc1C)CC2	-118*
O=C(NCCc1csc(-c2ccccc2)n1)[C@H]1CCCN1C(=O)CCc1ccccc1	8
O=C1N[C@]2(CC[C@@H]3CN(C(=O)c4cc(-c5ccco5)on4)C[C@@H]32)Nc2ccccc21	1
Cc1nc(N2CCN(c3cc(=O)[nH]nc3-c3ccccc3)CC2)c2cnn(C)c2n1	-84*
COCC1CN(Cc2csc(C)n2)Cc2cncn2C1 (centres undefined)	3
CN(C)C(=O)N1CCO[C@@H]2[C@H]1CC[C@H]2OCCN1CCCC1	-3
COc1ccc(NC(=O)C2OC3OC(C)(C)OC3C3OC(C)(C)OC23)cc1 (centres undefined)	-94*
Cc1nc(-c2cnn(C)c2)nc2c1CN(Cc1ccc(F)cc1)CC2	-44
